From PubChem BioAssay
Only some compounds are listed: those with a hit (about 1.2% of all), similar ones and a draw of the others.
Neddyl block = inhibitors of cullin neddylation, primary screen, biochemical, TR-FRET, uHTS, NAE and Ubc12 | AID 651699, 2012 | 360,000 tested, 0.58% active | NEDD8-conjugating enzyme Ubc12 (Homo sapiens) + NEDD8-activating enzyme E1 regulatory … | inhibition, % at 25 µM; in the data active means inhibition above about 36%
TLR4-MyD88 BLA = inhibitors of TLR4-MyD88 association in cells, primary screen, cell-based, HeLa CL3-4, BLA complementation, FRET ratio; Toll-like receptor 4 (Homo sapiens) + Myeloid differentiation primary response protein …; HeLa CL3-4 TLR4/MyD88 BLA complementation; inhibition, % at 8.4 µM; 200,000 tested, 0.18% active; in the data active means inhibition above about 25%;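 further: 0% = vehicle and 100% = reference inhibitor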
GC-B act = human GC-B receptor activators, primary screen, HEK293 GC-B cells, cGMP TR-FRET, EC30 CNP; activation, % at 10 µM; Atrial natriuretic peptide receptor 2 (Homo sapiens), P20594; 0% at EC30 CNP, 100% saturating CNP; 370,000 tested, 0.11% active;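 active means activation at 10 µM reaching about 35% in either raw or pattern-adjusted values, limit read from the data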
NOD2-RIPK2 inh = NOD2-RIPK2 binding disruptors in cells, primary screen, fluorescence, CHO cells, BLA complementation; 360,000 tested, 0.38% active; CCF4 ratio; inhibition, % at 4.98 µM; in the data active means inhibition above about 21%;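 further: 0% = vehicle only and 100% = reference blocker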
TLR9-MyD88 block = inhibitors of TLR9-MyD88 association in cells, primary screen, cell-based, CHO, BLA complementation, fluorescence. CCF4 FRET ratio. inhibition, % at 4.98 µM. 340,000 tested, 0.21% active. Toll-like receptor 9 (Homo sapiens) + Myeloid differentiation primary response protein …;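 active means inhibition above the mean over all tested compounds plus 3 SD, cut at about 21% in these data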;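 further: 0% = DMSO only wells and 100% = clavulanate BLA inhibitor control wells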
Target sequence (Q99836 whole entry, looked up): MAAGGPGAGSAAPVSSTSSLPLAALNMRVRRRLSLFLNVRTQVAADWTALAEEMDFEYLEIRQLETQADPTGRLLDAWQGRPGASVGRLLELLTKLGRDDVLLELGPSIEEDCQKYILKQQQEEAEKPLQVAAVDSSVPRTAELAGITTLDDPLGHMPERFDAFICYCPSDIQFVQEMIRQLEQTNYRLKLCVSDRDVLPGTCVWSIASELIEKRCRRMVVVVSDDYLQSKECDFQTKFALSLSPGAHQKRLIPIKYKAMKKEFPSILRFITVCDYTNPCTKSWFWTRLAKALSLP
Target sequence (Q9NR96 whole entry, looked up): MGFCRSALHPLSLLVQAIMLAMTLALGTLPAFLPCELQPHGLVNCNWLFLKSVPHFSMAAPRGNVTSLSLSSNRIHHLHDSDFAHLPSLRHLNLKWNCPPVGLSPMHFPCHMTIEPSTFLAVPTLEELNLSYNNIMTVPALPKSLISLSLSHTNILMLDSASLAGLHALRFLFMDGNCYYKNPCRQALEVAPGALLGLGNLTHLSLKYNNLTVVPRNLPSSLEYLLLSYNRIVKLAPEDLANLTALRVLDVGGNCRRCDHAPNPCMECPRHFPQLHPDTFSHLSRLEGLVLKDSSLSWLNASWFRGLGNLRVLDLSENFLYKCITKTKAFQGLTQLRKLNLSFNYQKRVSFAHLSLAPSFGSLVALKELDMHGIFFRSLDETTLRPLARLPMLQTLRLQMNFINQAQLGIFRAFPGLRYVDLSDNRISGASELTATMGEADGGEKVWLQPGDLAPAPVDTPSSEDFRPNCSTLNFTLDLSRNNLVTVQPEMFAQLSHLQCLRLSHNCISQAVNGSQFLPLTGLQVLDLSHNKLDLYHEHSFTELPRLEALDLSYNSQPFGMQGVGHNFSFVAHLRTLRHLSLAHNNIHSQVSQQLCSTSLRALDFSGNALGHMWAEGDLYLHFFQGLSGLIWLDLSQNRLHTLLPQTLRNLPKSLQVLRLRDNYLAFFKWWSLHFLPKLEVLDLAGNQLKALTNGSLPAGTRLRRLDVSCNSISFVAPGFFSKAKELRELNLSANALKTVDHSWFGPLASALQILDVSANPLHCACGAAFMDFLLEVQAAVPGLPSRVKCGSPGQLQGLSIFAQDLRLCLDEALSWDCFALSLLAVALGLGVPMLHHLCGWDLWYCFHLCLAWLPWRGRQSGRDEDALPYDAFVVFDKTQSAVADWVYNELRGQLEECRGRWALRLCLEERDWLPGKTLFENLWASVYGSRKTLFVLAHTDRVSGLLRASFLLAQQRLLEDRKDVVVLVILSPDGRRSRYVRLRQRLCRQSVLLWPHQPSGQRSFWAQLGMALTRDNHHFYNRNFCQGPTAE
NPR1 activator = GC-A stimulated cGMP production enhancers – HEK293 GC-A cells, cGMP TR-FRET, EC30 ANP, primary screen; 0% at EC30 ANP, 100% saturating ANP; activation, % at 10 µM; 370,000 tested, 0.14% active; AID 1671463, 2021; in the data active means activation above about 40%
NOD2-RIPK2 conf = NOD2-RIPK2 binding disruptors, retest, confirmation, fluorescence, CHO cells, BLA complementation, triplicate | shares compounds with NOD2-RIPK2 inh | CCF4 FRET | inhibition, % at 4.98 µM | 1,200 tested, 70% active;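 active means mean inhibition across replicates above a set limit taken from the earlier primary screen, cut at about 21% in these data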;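 further: 0% = DMSO-only wells and the high end = clavulanate BLA-blocked wells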
BLA counter = hits BLA reporter in NOD2-RIPK2 inhibitor counterscreen | inhibition, % at 4.98 µM | shares compounds with NOD2-RIPK2 inh | 1,200 tested, 57% active | CHO BLA reporter, CCF4 FRET ratio;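 active means mean inhibition above the low-control mean inhibition plus three low-control SD, cut at about 11% in these data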;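 further: 0% = DMSO only wells and 100% = clavulanate high control wells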
Active calls of the source: *; . = not tested or not shown.

SMILES | Neddyl block | TLR4-MyD88 BLA | GC-B act | NOD2-RIPK2 inh | TLR9-MyD88 block | NPR1 activator | NOD2-RIPK2 conf | BLA counter
CC(C)(C)NCC(=Cc1ccccc1)C(=O)c1ccccc1 | 0.8 | . | -11.2 | 26.7* | -1.5 | -14.2 | 23.6* | 3.5
CCOC(=O)C1CCCN(S(=O)(=O)c2ccc3c4c(cccc24)C(=O)N3CC)C1 (configuration not stated) | . | . | 6.5 | 27.0* | 5.5 | 4.9 | 25.2* | 25.1*
COc1ccc2c(c1)sc1nc(-c3ccccc3)cn12 | 5.4 | -5.3 | -7.8 | 40.0* | -8.2 | -5.5 | 9.4 | -0.7
Cn1cncc1C#Cc1ccc2cc(C(C)(C)O)oc(=O)c2c1 | 20.3 | . | -2.1 | 1.0 | -5.8 | -1.0 | . | .
COc1cccc(-c2nnc(SCC(=O)Nc3cccc4ccccc34)n2Cc2ccco2)c1 | . | . | 20.1 | . | . | 13.6 | . | .
CN1Cc2c(N3CCOCC3)nc3sc(C(=O)c4ccc(Br)cc4)c(N)c3c2CC1(C)C | 41.2* | . | -15.9 | 24.4* | . | 11.3 | 29.4* | 29.6*
Cc1occc1C(=O)N/N=C/C=C/c1ccc(N(C)C)cc1 | 40.1* | . | -5.2 | 26.9* | 10.8 | -5.5 | 37.2* | 36.6*
O=c1sc(/C=N/Nc2ccccc2)c(Cl)n1Cc1ccccc1 | 9.8 | -7.6 | -4.1 | 29.4* | -7.2 | 0.3 | 4.8 | 1.4
Cc1nnc2ccc(N3CCCCC3)nn12 | -10.8 | . | 3.0 | 4.8 | 7.8 | 0.2 | . | .
Cc1cccc(C)c1NC(=O)C(C1CC1)n1c(=O)c(-c2cc3ccccc3[nH]2)nc2ccccc21 (configuration not stated) | . | . | -0.7 | 46.8* | . | -0.7 | 42.5* | 66.9*
COCCn1c(=O)[nH]c2cc(C(=O)Nc3nnc(C)s3)ccc21 | 20.1 | . | -0.3 | 94.0* | -7.6 | 0.3 | -1.0 | -18.1
Cc1ccc(SC(C)C(=O)Nc2ccccc2-c2ccccc2)cc1 (configuration not stated) | 4.4 | -9.9 | -8.9 | 42.9* | -6.1 | -14.2 | 2.9 | -2.5
COc1ccc(N2C(=O)c3n[nH]c(C)c3C2c2ccc(F)cc2)cc1 (configuration not stated) | . | . | -18.8 | . | . | -18.3 | . | .
COc1nn(-c2ccccc2)c(=O)c(Cl)c1Cl | -175.9 | . | 2.1 | 26.9* | -13.1 | 10.5 | 26.7* | 6.3
CCCCCNC(=O)C(c1ccccc1)n1c(=O)c(-c2cc3ccccc3[nH]2)nc2ccccc21 (configuration not stated) | . | . | -4.4 | 46.3* | . | -5.3 | 40.1* | 63.9*
COc1ccc(-c2nn(-c3ccccc3)cc2/C=C/C(=O)OCC(=O)Nc2cccc(C#N)c2)cc1 | . | -2.0 | -10.6 | 35.7* | -5.6 | -4.5 | -2.0 | -9.6
CCOc1cc(/C=C2\COc3ccccc3C2=O)cc(Br)c1OCC(=O)N(C)C | 6.4 | . | 3.2 | 25.9* | 4.2 | -0.9 | 27.5* | -4.4
N#Cc1ccc(Nc2nc(-c3ccccc3)c(C(=O)c3ccccc3)s2)cc1 | -3.3 | . | 1.6 | -5.1 | . | 2.9 | . | .
O=c1oc2cc(O)ccc2cc1-c1ccccc1 | 29.3 | . | -3.3 | 22.5* | 8.2 | 9.9 | 28.0* | 40.4*
COc1ccc(-c2cc(C(F)(F)F)nc(-n3cncn3)n2)cc1 | . | -12.2 | 0.7 | -2.7 | 1.5 | -1.4 | . | .
Cn1ccnc1Sc1cc(NCCCO)c([N+](=O)[O-])c2nonc12 | 2.8 | 4.3 | -3.1 | 26.9* | 13.3 | 4.8 | 30.8* | 7.5
Cc1ccc(C)c2sc(NC(=O)CN3C(=O)CCC3=O)nc12 | 1.3 | . | -2.8 | -9.4 | -3.3 | 6.9 | . | .
O=[N+]([O-])c1cc(Br)c(Nc2ccccc2)c([N+](=O)[O-])c1 | -17.3 | . | 8.3 | 41.0* | 8.9 | 2.7 | 58.3* | -7.6
C=CCN(C)CC#Cc1ccc(F)cc1 | . | . | -5.8 | . | . | 3.7 | . | .
Cn1c(=O)c2nc(Cl)c(-c3ccccc3)nc2n(C)c1=O | 11.3 | -4.6 | 2.0 | -2.8 | -3.2 | 4.3 | . | .
CCCC[C@H]1C2CC(OC(=O)Nc3ccccc3C)C(C2)[C@H]2CCCCN21 (some centres not stated) | . | . | 11.7 | . | . | 2.3 | . | .
Cc1ccccc1CS(=O)(=O)c1nnc([C@H](CC(C)C)NC(=O)OC(C)(C)C)o1 | 0.4 | 10.9 | -4.9 | 25.5* | -0.1 | -19.0 | 42.4* | -4.8
O=C(Nc1cc(Br)ccc1O)C1CC(c2c(F)cccc2Cl)=NO1 (configuration not stated) | 1.8 | . | 0.2 | 21.7* | 1.9 | -3.2 | 0.1 | -3.1
COc1ccc(C2NC(=O)NC(C)=C2C(=O)OC2CCC(C)CC2)cc1 (configuration not stated) | -1.8 | . | -5.5 | -0.4 | 2.5 | -13.2 | . | .
COc1ccc2c(c1OC)c(=O)n1c3ccc(OC(C)C(=O)NCCCN4CCOCC4)cc3c3ccnc2c31 (configuration not stated) | . | . | . | 21.1* | 2.0 | . | -26.1 | -2.7
